# Screens from PubChem BioAssay.
# The list is not random: actives were taken first. Their share in the collection is about 19%.
# AMA1 RON2 block – qHTS for Inhibitors of AMA1-RON; Towards Development of Antimalarial Drug Lead: Primary Screen | 360,000 compounds, 0.2% hits | AlphaScreen AMA1-biotinylated RON2 peptide binding | Plasmodium falciparum AMA1 (3D7) - RON2 peptide interaction | AID 720542, 2013 | Potency, µM (doses to about 58.2 µM), for inactives: top-dose activity change, negative = inhibition, usual class: inhibitors;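 note: potency is the fitted concentration of half-maximal effect; 0% = vehicle wells and -100% = peptide control; nearly all actives have a fitted effect of over 45% in size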
#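 AMA1 (3D7) with his tag at 25 nM final met compounds first, then biotinylated RON2 peptide at 25 nM; detection used donor plus acceptor beads, 10 µg/mL apiece, read by AlphaScreen after 30 min at room temperature.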
# CHX counter – Cycloheximide Counterscreen for Small Molecule Inhibitors of Shiga Toxin; cell reporter, cycloheximide protein synthesis inhibition counterscreen; max response, %; 300,000 compounds, 12% hits; in the data active = max response mostly above about 13%, no sharp cut-off; inactive = mostly below about 14%; note: read at 38.3 µM for the half of the compounds with a filed dose; 0% is about no effect
# Pf growth 96h – Primary qHTS for delayed death inhibitors of the malarial parasite plastid, 96 hour incubation; P. falciparum luciferase reporter growth, 96 h; Potency, µM (highest dose often 28.7 µM), for inactives: at the top dose activity change, negative = inhibition, most hits filed as inhibitors; 320,000 compounds, 6.9% hits; AID 504834, 2011; note: potency is the fitted concentration of half-maximal effect; % is set by controls: 0 for no effect and ±100 for the full control effect
#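 Cell-based qHTS: luciferase-tagged P. falciparum in erythrocytes (2% hematocrit, 0.05% parasitemia final) incubated with compounds for 96 hours, 37 C, 5% CO2; luciferase detection reagent then added and luminescence measured.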
# Shiga inhibitor – A qHTS for Small Molecule Inhibitors of Shiga Toxin. Vero cells, Shiga toxin protein synthesis inhibition reporter. inhibition, % at 38.7 µM. 290,000 compounds, 9.2% hits. AID 2315, 2010; in the data active = inhibition mostly above about 28%, no sharp cut-off; inactive = mostly below about 43%; note: 0% is about no effect
# SARS PLP yeast – qHTS of Yeast-based Assay for SARS-CoV PLP; S. cerevisiae expressing SARS-CoV PLpro, growth rescue; Potency, µM (top dose mostly 32.9 µM), without a hit: at the highest dose activity, positive = growth rescue, most hits filed as activators; 330,000 compounds, 0.19% hits; AID 485353, 2010; calls by dose curve; note: potency is the fitted concentration of half-maximal effect; 0% is about no effect; nearly all actives have a fitted effect of over 55% in size
# Pf growth 48h – Primary qHTS for delayed death inhibitors of the malarial parasite plastid, 48 hour incubation; Potency, µM (doses to about 28.7 µM), without a hit: at the top dose activity change, negative = inhibition, actives largely listed as inhibitors; AID 504832, 2011; P. falciparum luciferase growth in erythrocytes, 48 h; 310,000 compounds, 5.9% hits; note: potency is the fitted concentration of half-maximal effect; % is set by controls: 0 for no effect and ±100 for the full control effect
#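 Growth was read as firefly luciferase luminescence after a 48 h, 37 C, 5% CO2 exposure of compounds to reporter-bearing P. falciparum cultures (0.1% parasitemia, 2% hematocrit final) in Albumax-supplemented RPMI 1640.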
# An asterisk follows results filed as active; ? = inconclusive; · = not tested or not shown; + = active, no number; [ ] = dose if it differs, or a comment. Unless noted, calls come from the whole dose curve; as a rule, active = well fitted curve in the direction sought with a large enough effect; inconclusive = small, poorly fitted or top-dose-only effect, or another doubt; inactive = no such curve, though single readings can be large; an effect the other way counts as inactive or inconclusive.
SMILES,AMA1 RON2 block,CHX counter,Pf growth 96h,Shiga inhibitor,SARS PLP yeast,Pf growth 48h
CN(C(=O)c1ccco1)c1nc(CC(=O)Nc2ccccc2)cs1,-5.5%,17.6,-3.2%,+,-27.3%,14.5%
Oc1ccc2ccccc2c1CNc1ccc(Br)cn1,-4.8%,46.3*,?,65.6*,-12.4%,-9.4%
OC(CNc1ncnc2sccc12)c1ccccc1 (stereo not drawn),6.4%,25.4*,209.5%,84.0*,1.3%,146.2%
O=C(O)c1c2c(nc3ccccc13)/C(=C/c1ccc(O)cc1)CC2,-23.1%,-5.0,188.1%,-17.9,2.6%,268.8%
O=C1NC(=O)C2(CCCC2)N1,13.3%,·,·,·,·,·
CN1CCN(c2nc3c(c(=O)[nH]c(=O)n3C)n2Cc2ccccc2)CC1,-16.4%,-4.5,0.586µM*,-8.0,2.5%,5.3%
COc1ccc(OCC(=O)N2CCN(S(=O)(=O)c3ccccc3[N+](=O)[O-])CC2)cc1,-10.6%,-3.5,?,-1.2,-2.0%,?
Cn1c(=O)[nH]c(=O)c2c1nc(CN1CCN(c3cccc(Cl)c3)CC1)n2CCCc1ccccc1,5.2%,-1.7,13.3%,-6.3,1.0%,9.28µM*
O=C(N/N=C/c1sc(=O)n(Cc2ccc(Br)cc2)c1Cl)c1ccco1,0.4%,22.3*,2.62µM*,3.2,-6.9%,3.7µM*
Cn1c(CCNC(=O)c2ccco2)nc2cc(NC(=O)c3ccccc3)ccc21,-4.4%,36.2*,?,80.1*,1.0%,52.8%
CC(=O)c1cccc(NC(=O)C2C3C=CC(C3)C2C(=O)O)c1 (stereo not drawn),2.5%,1.6,22.7%,11.4,0.3%,18.6%
Cc1nc(-c2ccc(NC(=O)c3ccco3)cc2)cs1,3.1%,11.1*,?,27.5,-6.7%,-17.2%
CCOc1ccc(CCNC(=O)CCc2nnc3ccc(N4CCCCC4)nn23)cc1OCC,-3.6%,-2.5,5.22µM*,6.5,-1.2%,?
Cc1cccn2c(=O)nc(SCC(=O)N3CCCC3)nc12,-1.0%,·,23.6%,·,-0.1%,13.7%
O=C(COC(=O)/C=C/C(=O)OCC(=O)NC12CC3CC(CC(C3)C1)C2)NC12CC3CC(CC(C3)C1)C2,-1.6%,-2.2,12.4%,9.1,-13.8%,12.9%
COc1ccc(OCCSc2nc3ccccc3n2CCC(=O)O)cc1,-8.2%,-1.9,11.0%,·,7.6%,-6.8%
CN(C)S(=O)(=O)c1cccc(NC(=O)c2ccccc2OCc2ccc(F)cc2)c1,-16.2%,-2.3,?,6.9,1.1%,11.7µM*
Cc1ccc2oc(-c3cccc(NC(=O)Cn4cnc5c(=O)n(C)c(=O)n(C)c54)c3)nc2c1,·,34.2*,435.9%,137.4*,0.4%,172.0%
O=C(c1ccc(F)cc1)N1CCN(c2cc(=O)[nH]nc2-c2ccccc2)CC1,-7.2%,-0.7,?,-7.8,2.6%,?
CCOC(=O)c1ccc(NC(=O)CCc2nnc3ccc(N4CCCC4)nn23)cc1,6.6%,0.8,2.8%,-9.7,11.8%,-19.3%
O=C(C1CCCN1C(=O)c1cccs1)N1CCN(S(=O)(=O)c2ccc(F)cc2)CC1 (stereo not drawn),-0.6%,·,32.8%,·,-0.1%,?
CNc1oc(-c2ccccc2Cl)nc1C#N,-19.0%,17.0*,52.6%,48.2,-10.4%,36.3%
O=C(CC(Nc1ccc(F)cc1)C(=O)OCC(=O)c1cccs1)c1ccccc1 (stereo not drawn),-29.4%,16.0*,0.0%,24.3,-20.1%,70.1%
O=C(O)CC(NNC(=O)c1ccccc1)C(=O)Nc1cccc([N+](=O)[O-])c1 (stereo not drawn),90.1%,23.4*,13.0%,72.1*,2.1%,14.6%
COc1ccc(NC(=O)N[C@H]2C=C[C@@H](CC(=O)NC3CCC3)O[C@@H]2CO)cc1,-7.8%,·,·,·,·,·
SMILES,AMA1 RON2 block,CHX counter,Pf growth 96h,Shiga inhibitor,SARS PLP yeast,Pf growth 48h
COc1ccc(NC(=O)C(c2cccc3ccccc23)n2c(=O)c(-c3ccco3)nc3ccccc32)cc1 (stereo not drawn),-15.0%,·,·,·,·,·
COc1ccc(C(C)=O)cc1CSc1nc2ccccc2c(=O)n1-c1cccc(C)c1,-23.5%,0.3,?,-15.9,-23.8%,-91.3%
O=C(C[n+]1cc(Br)cc(Br)c1)c1ccccc1,-3.8%,8.8,0.165µM*,-8.0,5.2%,12.9%
Cc1ccc(CNC(=O)C2C3C=CC(C3)C2C(=O)O)cc1 (stereo not drawn),9.7%,-0.2,·,-9.6,-2.7%,5.8%
Cc1ccc(-n2c(C)cc(/C=N/NC(=O)c3ccncc3)c2C)c(C)c1,1.2%,13.5,1.65µM*,13.4,-8.4%,2.33µM*
O=C(CC1Oc2ccccc2NC1=O)NCc1ccccc1 (stereo not drawn),22.6%,-2.9,-4.5%,14.0,2.1%,·
COCCCNC(=O)CCCC(=O)NCCCOC,-5.0%,-5.8,119.5%,-15.2,7.1%,8.4%
CCCc1c(C(=O)Nc2cc(C(C)(C)C)on2)cnn1-c1ccccc1,-4.7%,-2.4,?,-6.2,-0.5%,?
O=C1OC(Cc2ccccn2)C(O)=C1C1=NCCCCN1 (stereo not drawn),-2.2%,39.4*,217.2%,115.8*,-3.6%,202.0%
CCOC(=O)N1CCN(C(=O)CSc2nc3c([nH]c4ccccc43)c(=O)n2CC)CC1,5.2%,-2.8,7.2%,10.8,·,?
Cc1nc(Nc2ccc3c(c2)OCO3)c2oc3ccccc3c2n1,-22.1%,38.5*,6.4%,45.6*,-2.3%,?
COCCn1c(C)cc(/C=C2/NC(=O)N(c3ccc(Cl)cc3)C2=O)c1C,10.7%,55.0*,?,15.5,18.8%,?
O=C1CC(N2CCSCC2)C(=O)N1c1ccc(F)cc1 (stereo not drawn),11.4%,-1.6,22.5%,-1.7,-3.3%,3.3%
COc1ccc(NC(=O)CN(C)C(=O)c2cc(-c3ccc(Cl)cc3)nc3ccccc23)cc1,0.0%,·,?,·,-2.8%,?
CCOCCCNC(=O)c1ccc2c(c1)ncn2C1CCCC1,-5.1%,23.7*,-34.0%,28.6*,1.5%,33.4%
CCC(=O)NC(=S)Nc1cc(C(=O)O)ccc1OC,0.0%,-1.4,-0.5%,8.9,1.4%,-2.4%
O=C(OCC(=O)N1CCN(Cc2ccccc2)CC1)c1cc(Cl)ccc1[N+](=O)[O-],7.0%[11.6 µM],·,-6.9%,·,4.0%,3.1%
N#C/C(=C\c1ccc(-c2ccc(Cl)c(C(=O)O)c2)o1)c1nc2ccccc2[nH]1,·,·,0.9%,·,6.5%,-1.5%
CCN1CCN(C(=O)c2ccccc2N(Cc2ccccc2)S(=O)(=O)c2ccc(OC)cc2)CC1,-10.3%,-0.5,?,-9.3,0.5%,?
CC(=O)c1ccc(NC(=O)C(C)OC(=O)c2ccc3c(c2)nc(C)n3-c2ccccc2)cc1 (stereo not drawn),12.3%,28.5*,21.0%,44.6*,7.3%,0.9%
COc1ccc(CN2CCC(n3nccc3NC(=O)CCOc3ccccc3)CC2)cc1C,14.3%,0.1,?,-12.2,?,54.1%
